# Bioassay records: PubChem BioAssay, Sanford-Burnham Center for Chemical Genomics
# This is a sample that favours compounds with a hit; in the whole collection about 31% have one here.
# CYP2C19 act = human CYP2C19 activators, primary screen, biochemical, luminescence; Cytochrome P450 2C19 (Homo sapiens), P33261; recombinant CYP2C19, luciferin-H EGE luminescence; hits give high values; 0 = fully inhibited enzyme, 1 = untreated enzyme; activation factor at 5 µM; 96,000 tested, under 10 active; AID 1025, 2008;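 active means activation factor of at least 2 at 5 µM in the primary screen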
# CYP2C9 activ = human CYP2C9 activators, primary screen, biochemical, luminescence. recombinant CYP2C9, luciferin-H conversion; hits give high values; factor 1 = untreated enzyme, 0 = blocked. activation factor at 5 µM. hit rate 1.4% among 96,000. AID 1024, 2008;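 active means activation factor of 2 or more for CYP2C9 at a 5 µM dose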
# Target sequence (P11712 whole entry, looked up): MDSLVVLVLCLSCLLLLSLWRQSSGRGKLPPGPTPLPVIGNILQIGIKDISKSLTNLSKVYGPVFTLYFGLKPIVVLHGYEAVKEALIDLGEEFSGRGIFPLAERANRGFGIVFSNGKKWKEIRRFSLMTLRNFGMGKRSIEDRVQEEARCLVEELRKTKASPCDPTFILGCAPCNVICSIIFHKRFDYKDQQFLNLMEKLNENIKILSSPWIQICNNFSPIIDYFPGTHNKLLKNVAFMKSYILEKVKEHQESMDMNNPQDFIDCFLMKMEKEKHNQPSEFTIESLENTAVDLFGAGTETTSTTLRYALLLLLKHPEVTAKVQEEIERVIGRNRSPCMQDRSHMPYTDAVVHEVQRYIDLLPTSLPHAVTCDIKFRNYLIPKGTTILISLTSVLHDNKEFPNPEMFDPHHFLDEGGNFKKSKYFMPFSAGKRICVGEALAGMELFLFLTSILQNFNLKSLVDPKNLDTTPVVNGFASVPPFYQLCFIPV
# CYP2C9 inhib = blockers of cytochrome P450 2C9 activity – biochemical, luminescence, ADME assay, primary screen; P11712; CYP2C9 Supersomes, luciferin-H conversion; AID 777, 2007; inhibition, % at 5 µM; hit rate 20% among 96,000;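 active means blocking of liver enzyme CYP2C9 beyond about 50% at 5 µM, limit read from the data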
# CYP2C19 inhib = blockers of cytochrome P450 2C19 activity – biochemical, luminescence, ADME assay, primary screen; P33261; CYP2C19 Supersomes, luciferin-H EGE luminescence, 30 min; inhibition, % at 5 µM; hit rate 21% among 96,000; AID 778, 2007;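 active means CYP2C19 inhibition above a set limit at 5 µM in the primary screen, cut at about 50% in these data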
# PLAP act = PLAP enzyme activators, biochemical, luminescence, HTS. AID 696, 2007. hit rate 1.2% among 96,000. Alkaline phosphatase, placental type (Homo sapiens), P05187. activation fold at 20 µM. purified PLAP enzyme, luminescent substrate read-out; hits give high values; in the data active means activation fold above about 2
# A number is an active result; . = inactive; / = not tested or not shown.
SMILES,CYP2C19 act,CYP2C9 activ,CYP2C9 inhib,CYP2C19 inhib,PLAP act
COc1ccc(NC(=O)NCc2cccn2C)c(OC)c1,.,.,.,62.4,.
CCc1ccccc1OCCOc1ccc(C)cc1OC,.,.,.,.,.
O=C(Cc1cn2ccsc2n1)Nc1nc2c(s1)CN(Cc1ccccc1)CC2,.,.,.,.,.
Cc1cccc(C)c1OCc1nnc(SCC(=O)NCc2ccccc2)o1,.,.,.,.,.
CCN1CCN(C(=O)c2cnn3c(C(F)F)cc(-c4ccc(C)cc4)nc23)CC1,.,.,.,.,.
Cn1c(/C(C#N)=C(\O)CN2CCN(Cc3ccccc3)CC2)nc2ccccc21,.,.,.,.,2.5
Cc1onc(-c2ccccc2Cl)c1C(=O)Nc1cccc2nsnc12,.,.,.,.,.
CCOc1ccc(OCC)c(S(=O)(=O)N2CCCCC2C)c1 (configuration not stated),.,.,53,89,.
Cc1ccc(S(=O)(=O)NC(CC(=O)N2CCc3ccccc32)c2ccco2)cc1 (configuration not stated),.,.,.,.,.
C/C(=N\NC(=S)Nc1ccc(F)cc1)C1CC1,.,.,57.0,69.1,.
CCOC(=O)C1CCCN(c2c(Nc3ccc(OCC)cc3)c(=O)c2=O)C1 (configuration not stated),.,.,.,.,.
O=C(CCc1ccc(S(=O)(=O)NC2CCCCC2)cc1)N(Cc1ccccc1)Cc1ccccc1,.,.,88,70,.
CCOC(=O)c1c(C)c(C(=O)N2CCc3ccccc3C2)c(C)n1CC,.,.,.,85.6,.
CCc1sc(N2C(=O)C3C4CCC(C4=C(C)C)C3C2=O)nc1-c1ccccc1 (configuration not stated),.,.,.,.,.
CCn1c2ccccc2c2nnc(SCC(N)=O)nc21,.,.,.,.,.
Cc1ccc(-c2nc(C)sc2CC(=O)NCc2ccco2)cc1,.,.,.,55.5,.
COc1ccc(OC)c2[nH]c(=O)c(CCNS(=O)(=O)c3ccc(C)cc3)cc12,.,.,67.8,.,.
COc1ccc(/C=N/OCc2nc3c4c(ncn3n2)Oc2ccc3ccccc3c2C4c2ccccc2)cc1 (configuration not stated),.,.,.,69.3,.
O=C(Nc1ccc2c(c1)OCCO2)C1CCN(S(=O)(=O)c2ccc(Br)s2)CC1,.,.,.,.,.
CCCOc1ccc(CC(=O)NCC2(c3ccccc3)CCOCC2)cc1OC,.,.,.,.,.
O=C(O)c1ccccc1C(=O)NCc1ccccc1,.,.,.,.,.
Cc1cc(C)cc(N(CC(=O)NCCSc2ccccn2)S(=O)(=O)c2ccccc2)c1,.,.,64,.,.
Cc1ncsc1C(=O)N1N=C2/C(=C/c3ccccc3)CCCC2C1c1ccccc1 (configuration not stated),.,.,52,.,.
Cn1nc(C(F)(F)F)c(/C=N/OC(=O)c2ccccc2Cl)c1SCc1ccccc1Cl,.,.,93,68,.
CCCCCCSc1nnc(-c2cnn(-c3ccccc3)c2-n2cccc2)n1C,.,.,61.0,.,.
SMILES,CYP2C19 act,CYP2C9 activ,CYP2C9 inhib,CYP2C19 inhib,PLAP act
COc1ccc(/C=C2\SC(=S)N(NC(=O)c3csc4c3CCCC4)C2=O)cc1,.,.,.,.,.
CN(C)S(=O)(=O)c1cccc(-c2nnc(SCc3ccc4c(c3)OCCO4)o2)c1,.,.,92.5,64.0,.
Nc1nc(CSc2ccccn2)nc(Nc2ccccc2)n1,.,.,52.4,55.2,.
Cc1ccc(CCNC(=O)C23CN(Cc4ccccc4)CC2C(c2cccc([N+](=O)[O-])c2)=NO3)cc1 (configuration not stated),.,.,75,77,.
CC1CN(C(=O)c2cccs2)CCN1C(=O)c1cccs1 (configuration not stated),.,.,89,96,.
O=C(O)CCC(=O)Nc1nc2nc(-c3ccccc3)cc(-c3ccccc3)n2n1,.,.,.,.,.
COC(=O)NC1CSCC1OC(=O)CCN1C(=O)c2ccccc2C1=O (configuration not stated),.,.,.,.,.
Cc1ccc(NC(NC(=O)c2cccs2)C(Cl)(Cl)Cl)cc1C (configuration not stated),.,.,56,.,.
Cn1c(SCC(=O)c2ccc(F)cc2)nnc1-c1cnccn1,.,.,.,.,.
N=c1c2c(-c3ccccc3)c(-c3ccccc3)n(Cc3ccco3)c2ncn1Cc1ccccc1,.,.,.,.,.
Cc1ccc(-c2nc3ccccc3c(=O)n2CCCN2CCOCC2)cc1,.,.,.,.,.
C=CCc1c(C)nc(SC(C)C)[nH]c1=O,.,.,.,.,.
Cc1cc(C)n(-c2nc3c(c(=O)n(C)c(=O)n3C)n2C)n1,.,.,.,.,.
CCC(=O)N1CCN(c2ccc(NC(=O)c3ccc(-c4ccccc4)cc3)cc2)CC1,.,.,.,.,.
COc1ccc(OCCC(=O)NC2=NCCS2)cc1,.,.,.,75.5,.
O=C(NCc1ccc(C(F)(F)F)cc1)C1CC(c2c(Cl)cccc2Cl)=NO1 (configuration not stated),.,.,.,64,.
CCCCOC(=O)c1ccc(NC(C)=O)cc1,.,.,.,.,.
CSc1nc2ccc(Nc3nc(N4CCOCC4)nc(N4CCOCC4)n3)cc2s1,.,.,.,.,.
O=C(OCN1C(=O)c2ccccc2C1=O)c1ccco1,.,.,.,.,.
O=C(CNCC1CCCCC1)Nc1ccccc1N1CCCCC1,.,.,.,74,.
CC1CCCC(C)N1C(=O)CSc1nc2ccccc2s1 (configuration not stated),.,.,61,86,.
Nc1ccc(-c2ccc(N)cc2C(F)(F)F)c(C(F)(F)F)c1,.,.,59.6,79.3,.
N#Cc1nc(-c2ccc(OCc3ccccc3)cc2)oc1N1CCOCC1,.,.,.,.,.
CCC(C)NC(=O)CN1C(=O)CC(C)(C)S(=O)(=O)c2ccccc21 (configuration not stated),.,.,.,.,.
CC1(C)CC(NC(=O)c2cccc3ccccc23)CC(C)(C)N1,.,.,.,.,.
SMILES,CYP2C19 act,CYP2C9 activ,CYP2C9 inhib,CYP2C19 inhib,PLAP act
COc1ccc(-c2cc(C(F)(F)F)n3nc(C(=O)N4CCOCC4)nc3n2)cc1,.,.,.,.,.
Cc1cc(C)c(NC(=O)Cn2c(=O)n(Cc3ccco3)c(=O)c3ccccc32)c(C)c1,.,.,.,.,.
COc1ccccc1CN1CCSCC1,.,.,.,.,.
Cc1nn(-c2cccc(Cl)c2)c2c1C(c1cccnc1)C(C#N)=C(N)O2 (configuration not stated),.,.,.,.,.
CCOc1ccc(NC2=NCC(=O)N2CCc2ccccc2)cc1,.,.,.,66.6,.
Cc1c(C(=O)NN2CCN(C)CC2)cccc1[N+](=O)[O-],/,/,/,/,.
